Among the data in PubChem BioAssay (NCI) are growth values, retold here.

Test systems include SR leukemia; OVCAR-8 ovarian; OVCAR-5 ovarian; OVCAR-4 ovarian; SK-OV-3 ovarian; IGROV1 ovarian; HS 578T breast; NCI/ADR-RES ovarian; T-47D breast; BT-549 breast; MDA-MB-435 melanoma; SW-620 colon; MCF7 breast; HCT-116 colon; HCC-2998 colon; KM12 colon; RPMI-8226 leukemia; OVCAR-3 ovarian.
Holding throughout (test): NCI-60 one-dose screen, 48 h (100 = growth as untreated, 0 = no growth, -100 = all killed)
Common to all, as to details: 10 µM unless noted

Compounds without any hit were thinned out: in the full panel of roughly 83,000, 20% have a hit.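 48-hour exposure, single concentration, 96-well plates; percent growth endpoint where 0 means no net growth. Active: below 10.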 A number with no mark means an inactive call. The source made the active and inactive calls.

As to `COc1ccc(/C=N/c2cc(C(C)(C)C)nn2-c2ccccc2)cc1`, the growth with SR leukemia is 78.4%; in the assay on OVCAR-8 ovarian, 97%; in the assay on OVCAR-5 ovarian, 113%; in the assay on OVCAR-4 ovarian it was 109%; in the assay on SK-OV-3 ovarian, 101%; with IGROV1 ovarian it was 125%. For the same compound, the growth was 107% with HS 578T breast; 118% in the assay on NCI/ADR-RES ovarian; 85.8% with T-47D breast; 128% in the assay on BT-549 breast; 95.5% in the assay on MDA-MB-435 melanoma; 101% in the assay on SW-620 colon. Besides, the growth in the assay with MCF7 breast is 88.8%; with HCT-116 colon, 92.8%; in the assay with HCC-2998 colon, 132%; with KM12 colon, 104%.

As to `O=C(/C=C\c1ccccc1Cl)c1ccccc1`, the growth in the assay on SR leukemia was 67.6%; in the assay with RPMI-8226 leukemia it was 66%; with OVCAR-8 ovarian it was 104%; in the assay on SK-OV-3 ovarian it was 107%; in the assay on IGROV1 ovarian, 111%; in the assay with OVCAR-3 ovarian it was 99.5%. Besides, the growth in the assay on HS 578T breast was 111%; in the assay with NCI/ADR-RES ovarian, 101%; with T-47D breast it was 91.6%; with BT-549 breast it was 92%; in the assay with MDA-MB-435 melanoma, 90.5%; with SW-620 colon, 82.5%. The growth with MCF7 breast was 46.8%; in the assay with HCT-116 colon it was 53.9%; in the assay on HCC-2998 colon, 94.6%; with KM12 colon, 66%.

For the compound `CCCCCC(=C/c1ccccc1)/C=N/N=C(N)N`, the growth is -2.56% (active) in the assay on SR leukemia; 58.8% in the assay on OVCAR-5 ovarian; 31.7% with OVCAR-4 ovarian; 76.9% with SK-OV-3 ovarian; -63.3% (active) with IGROV1 ovarian; 41.7% with NCI/ADR-RES ovarian. Besides, the growth in the assay on T-47D breast was -34.3% (active); in the assay on BT-549 breast, 46.6%; with MDA-MB-435 melanoma, -80% (active); in the assay on MCF7 breast, -69.6% (active); with HCT-116 colon, -56.6% (active); in the assay on HCC-2998 colon it was -79% (active).

With `COc1cc(-c2nn(-c3ccc(NC(=O)Nc4ccc(Cl)c(C(F)(F)F)c4)cc3)cc2-c2ccncc2)ccc1Cl`, the growth with SR leukemia was -1.8% (active); in the assay with OVCAR-8 ovarian, 8.56% (active); in the assay with OVCAR-4 ovarian, 23.1%; in the assay with SK-OV-3 ovarian, 10.7%; in the assay with IGROV1 ovarian it was 25.9%; in the assay with OVCAR-3 ovarian, 10.9%. The growth with NCI/ADR-RES ovarian was -1.19% (active); in the assay with T-47D breast, 15.1%; in the assay with MDA-MB-435 melanoma, 4% (active); in the assay with SW-620 colon, 13.4%; in the assay with MCF7 breast it was 8.22% (active); with HCT-116 colon, 2.34% (active). Besides, in the assay with KM12 colon, the growth is 6.77% (active).

As to `N=C(c1ccccc1)N(Cc1ccccc1)Cc1ccccc1`, the growth is 64.8% with SR leukemia; 94.4% with RPMI-8226 leukemia; 97.9% with OVCAR-8 ovarian; 84.9% in the assay with OVCAR-4 ovarian; 98.1% in the assay on SK-OV-3 ovarian; 67% with IGROV1 ovarian. For the same compound, the growth was 110% in the assay on OVCAR-3 ovarian; 113% in the assay with HS 578T breast; 99.8% in the assay with NCI/ADR-RES ovarian; 94.8% in the assay with T-47D breast; 93.2% in the assay on BT-549 breast; 77.6% in the assay with MDA-MB-435 melanoma. The growth with MCF7 breast is 87.5%; in the assay on HCT-116 colon it was 57.3%; with HCC-2998 colon, 106%; with KM12 colon it was 101%.

For `CN(C)CCOC(=O)C(C)(C)C`, the growth was 99.5% in the assay on SR leukemia; 106% in the assay on RPMI-8226 leukemia; 99.7% in the assay with OVCAR-8 ovarian; 111% in the assay on OVCAR-4 ovarian; 112% with SK-OV-3 ovarian; 111% in the assay with OVCAR-3 ovarian. Besides, the growth in the assay on HS 578T breast was 105%; with NCI/ADR-RES ovarian, 110%; in the assay with T-47D breast it was 103%; in the assay with BT-549 breast, 112%; in the assay on MDA-MB-435 melanoma, 104%; with SW-620 colon it was 91.6%. In addition, the growth in the assay on MCF7 breast is 99.3%; in the assay with HCT-116 colon, 103%; with HCC-2998 colon it was 110%; in the assay with KM12 colon it was 106%.

For the compound `CC(=O)Nc1nc(C)c(C(=O)NNS(=O)(=O)c2ccccc2)s1`, the growth is 155% in the assay with SR leukemia; 135% with RPMI-8226 leukemia; 101% with OVCAR-8 ovarian; 112% in the assay on OVCAR-4 ovarian; 109% in the assay on SK-OV-3 ovarian; 9.33% (active) in the assay on IGROV1 ovarian. Moreover, the growth in the assay on OVCAR-3 ovarian was 136%; in the assay on HS 578T breast, 112%; in the assay on NCI/ADR-RES ovarian it was 118%; in the assay on T-47D breast it was 114%; with MDA-MB-435 melanoma, 125%; with SW-620 colon, 106%. Besides, the growth in the assay on MCF7 breast is 110%; in the assay on HCT-116 colon it was 52.1%; in the assay with HCC-2998 colon, 105%; with KM12 colon it was 125%.

For `COc1ccc(/C=C(/C(=O)N2CCN(c3ccc(C)cc3)CC2)c2cc(OC)c(OC)c(OC)c2)cc1N`, the growth in the assay on SR leukemia is 11.3%; in the assay on RPMI-8226 leukemia it was 12.8%; in the assay on OVCAR-8 ovarian it was 21.6%; in the assay with OVCAR-4 ovarian, 43.9%; in the assay with SK-OV-3 ovarian, 26.2%; with IGROV1 ovarian it was 24.7%. The growth is -27.8% (active) in the assay on OVCAR-3 ovarian; 32.6% with HS 578T breast; 13.7% in the assay on NCI/ADR-RES ovarian; 97.2% with T-47D breast; 16.6% with BT-549 breast; -43.8% (active) with MDA-MB-435 melanoma. Besides, the growth with SW-620 colon is 27.1%; in the assay on MCF7 breast, 12%; with HCT-116 colon it was 3.55% (active); in the assay on HCC-2998 colon, 31.8%; in the assay on KM12 colon it was 3.83% (active).

`CCn1cnc(C[C@H](NC(=O)[C@@H](NC(=O)Nc2cc(C(F)(F)F)cc(C(F)(F)F)c2)C(C)(C)C)C(=O)OC)c1`: the growth was -58.6% [100 µM] (active) in the assay on RPMI-8226 leukemia; -79.5% [100 µM] (active) with OVCAR-8 ovarian; -92.8% [100 µM] (active) in the assay with OVCAR-5 ovarian; -82.7% [100 µM] (active) in the assay with OVCAR-4 ovarian; -100% [100 µM] (active) in the assay on SK-OV-3 ovarian; -71.5% [100 µM] (active) in the assay with IGROV1 ovarian. Also, the growth in the assay with OVCAR-3 ovarian is -96.5% [100 µM] (active); in the assay on HS 578T breast it was -2.17% [100 µM] (active); with NCI/ADR-RES ovarian, 7.32% [100 µM] (active); in the assay with T-47D breast it was -58% [100 µM] (active); in the assay with BT-549 breast, -86.2% [100 µM] (active); in the assay with MDA-MB-435 melanoma, -90.7% [100 µM] (active). The growth in the assay on SW-620 colon was -60% [100 µM] (active); with MCF7 breast it was -62% [100 µM] (active); with HCT-116 colon, -81% [100 µM] (active); in the assay with HCC-2998 colon, -89.3% [100 µM] (active).
